Here are results for 6 compounds from PubChem BioAssay (EPA / NIEHS).

The structures appear in SMILES notation. Values joined by “and” are separate entries in the source; they are usually repeats but may differ in a detail not shown here. Equal entries are not always repeated. Records with an inconclusive call do not appear. Some compounds were tested as several samples or in several runs, with calls that do not always agree. Active and inactive are the calls of the source. Rule for the calls, unless noted: active = hit-call score of the fitted dose curve at least 0.9, where 1 is the maximum; inconclusive = response in the unintended direction; inactive = score below 0.9.

Assay [1] deals with Sodium/Iodide Symporter (NIS), SLC5A5 (gene 6528). In words: CPHEA_Stoker_NIS_Inhibition_RAIU: CPHEA's Radioactive Iodide Uptake (RAIU) Assay for Sodium/Iodide Symporter (NIS) Inhibition, Stoker and Laws Labs (AID 2283841). The method in brief: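 Iodide uptake read as CPM of intracellular 125I (final 329 pM) after 2 h room-temperature exposure in HEPES-buffered HBSS, pH 7.4. Human NIS-expressing HEK293T cells; six concentrations 0.001–100 uM, 0.5% DMSO, normalised to DMSO wells.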

Assay [2] concerns zebrafish Estrogen Receptor (ER2a), gene 317734. In words: ATG_zfER2a_XSP2: Attagene TRANS-FACTORIAL Multi-Species (XSP2) HepG2 Assay for zebrafish Estrogen Receptor (ER2a) (AID 2283818).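 Note: hits raise reporter mRNA so AC50 reflects activation of zebrafish ER2a.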 The method in brief:
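Multiplexed trans-reporter readout: RT-PCR then capillary electrophoresis of reporter transcripts after 24 h compound treatment. Human HepG2 carries transfected zebrafish ER2a-Gal4 chimera; 3 nM 6-alpha-fluorotestosterone plus 1.5 nM norgestrel present. Induction scored against DMSO.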

Assay [3] relates to chicken Androgen Receptor (AR), gene 422165. In words: ATG_chAR_XSP2: Attagene TRANS-FACTORIAL Multi-Species (XSP2) HepG2 Assay for chicken Androgen Receptor (AR) (AID 2283819).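 Note: hits raise reporter mRNA above DMSO so potency is for activation.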 In short, it runs like this:
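Readout is reporter mRNA induction via RT-PCR/capillary electrophoresis after 24 h chemical exposure, positive direction relative to DMSO. Transiently transfected HepG2 express chimeric chicken AR–GAL4; AR stimulated by 3 nM 6-alpha-fluorotestosterone and 1.5 nM norgestrel.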

For assay [4], the system named is zebrafish Estrogen Receptor (ER2b), gene 317733. In words: ATG_zfER2b_XSP2: Attagene TRANS-FACTORIAL Multi-Species (XSP2) HepG2 Assay for zebrafish Estrogen Receptor (ER2b) (AID 2283823).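 Note: fitted upward as reporter gain over DMSO so potency reflects activation.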 In short, it runs like this: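 Cells used were HepG2, transiently transfected with chimeric nuclear receptor-Gal4 reporter units. After 24 h of chemical treatment, reporter transcripts were amplified by RT-PCR, labelled and sized by capillary electrophoresis, with induction analysed relative to DMSO.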

The subject of assay [5] is frog Androgen Receptor (AR), gene 399456. In words: ATG_frAR_XSP2: Attagene TRANS-FACTORIAL Multi-Species (XSP2) HepG2 Assay for frog Androgen Receptor (AR) (AID 2283824).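 Note: reporter mRNA from GAL4-UAS units driven by Xenopus AR-Gal4 chimera; actives raise reporter signal above DMSO so AC50 reflects agonist-like induction.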 In short, it runs like this: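 Reporter transcript induction, read by RT-PCR with fluorescent capillary electrophoresis, in human liver HepG2 cells carrying an exogenous Xenopus AR-Gal4 fusion and GAL4-driven reporters; chemical exposure 24 hours, activity scored upward against DMSO controls.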

Assay [6] has as its target Estrogen receptor (Homo sapiens) (UniProt P03372). In words: ATG_hERa_XSP2: Attagene TRANS-FACTORIAL Multi-Species (XSP2) HepG2 Assay for human Estrogen Receptor (ERa) (AID 2283827). The method in brief:
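Trans-activation of exogenous human ERa-Gal4 chimera read in HepG2 as reporter transcript after 24 h exposure; medium included 3 nM 6-alpha-fluorotestosterone and 1.5 nM norgestrel. Quantified by RT-PCR with capillary electrophoresis, positive-direction fitting against DMSO.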

Assay [7] has as its system frog Estrogen Receptor (ER2), gene 100174814. In words: ATG_frER2_XSP2: Attagene TRANS-FACTORIAL Multi-Species (XSP2) HepG2 Assay for frog Estrogen Receptor (ER2) (AID 2283828). In short, it runs like this:
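Induction of reporter mRNA, baseline set by DMSO, is the endpoint. The panel was run in transfected HepG2 cells over 24 h, with 3 nM 6-alpha-fluorotestosterone and 1.5 nM norgestrel present to stimulate androgen receptor.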

For assay [8], the target named is Peroxisome proliferator-activated receptor gamma (Homo sapiens) (UniProt P37231). In words: ATG_hPPARg_XSP2: Attagene TRANS-FACTORIAL Multi-Species (XSP2) HepG2 Assay for human Peroxisome Proliferator-activated Receptor gamma (PPARg) (AID 2283829).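 Note: actives raise reporter mRNA above DMSO so AC50 reflects PPARg activation.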 The method in brief: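 After transfecting HepG2 with GAL4-UAS reporter constructs, cells are dosed for 24 h; total RNA is reverse-transcribed, PCR-amplified, FAM-labeled, HpaI-digested and resolved by capillary electrophoresis. Activity is measured as mRNA induction relative to DMSO.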
Chain of Peroxisome proliferator-activated receptor gamma (Homo sapiens) (P37231 whole entry, looked up, the tested form may be a part): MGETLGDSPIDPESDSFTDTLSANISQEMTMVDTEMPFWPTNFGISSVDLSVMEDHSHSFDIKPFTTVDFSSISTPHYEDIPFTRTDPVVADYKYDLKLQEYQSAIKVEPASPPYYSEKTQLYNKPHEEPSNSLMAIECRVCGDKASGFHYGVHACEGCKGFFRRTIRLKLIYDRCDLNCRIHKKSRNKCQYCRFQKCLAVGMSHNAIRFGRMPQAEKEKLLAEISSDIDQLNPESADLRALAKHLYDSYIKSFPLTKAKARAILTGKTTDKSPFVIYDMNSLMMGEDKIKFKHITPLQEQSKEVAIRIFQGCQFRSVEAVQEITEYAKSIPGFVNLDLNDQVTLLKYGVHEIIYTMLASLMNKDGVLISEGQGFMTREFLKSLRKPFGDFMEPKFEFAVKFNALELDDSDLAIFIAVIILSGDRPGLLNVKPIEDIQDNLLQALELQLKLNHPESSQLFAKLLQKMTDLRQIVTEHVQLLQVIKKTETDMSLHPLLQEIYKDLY

The nature of assay [9]: ATG_M_61_XSP2: Attagene TRANS-FACTORIAL Multi-Species (XSP2) HepG2 Assay for M61 Transcription Factor (Internal Marker) (AID 2283835; active = hit-call score of the fitted dose curve at least 0.9, where 1 is the maximum; inactive = score below 0.9;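 note: active means a rise in signal above the DMSO baseline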). In short, it runs like this: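 Signal was mRNA induction detected as fluorescence after RT-PCR and capillary electrophoresis, analysed in the gain direction with DMSO as baseline. HepG2 cells transiently carrying reporter constructs received chemicals for 24 h.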

Assay [10] concerns the target zebrafish Thyroid Hormone Receptor beta (TRb), thrb (gene 30607) (UniProt Q9PVE4). In words: ATG_zfTRb_XSP2: Attagene TRANS-FACTORIAL Multi-Species (XSP1) HepG2 Assay for zebrafish Thyroid Hormone Receptor beta (TRb) (AID 2283836). The method in brief:
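Reporter transcripts measured by RT-PCR, 6-FAM labelling, HpaI digestion and capillary electrophoresis after 24 h chemical exposure. Human HepG2 cells carry an exogenous zebrafish TRb-GAL4 chimera; medium included 3 nM 6-alpha-fluorotestosterone plus 1.5 nM norgestrel.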

The target in assay [11] is frog Thyroid hormone Receptor alpha (TRa), thra-a (gene 397942) (UniProt P15204). In words: ATG_frTRa_XSP2: Attagene TRANS-FACTORIAL Multi-Species (XSP2) HepG2 Assay for frog Thyroid hormone Receptor alpha (TRa) (AID 2283839). The method in brief: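 Transfect HepG2 with multiple reporter units (GAL4-UAS), dose chemical, incubate 24 h. Isolate RNA, reverse-transcribe, PCR-amplify reporter, label with 6-FAM by primer extension, digest with HpaI, run capillary electrophoresis; induction scored against DMSO.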
Chain of frog Thyroid hormone Receptor alpha (TRa), thra-a (gene 397942) (P15204 whole entry, looked up, the tested form may be a part): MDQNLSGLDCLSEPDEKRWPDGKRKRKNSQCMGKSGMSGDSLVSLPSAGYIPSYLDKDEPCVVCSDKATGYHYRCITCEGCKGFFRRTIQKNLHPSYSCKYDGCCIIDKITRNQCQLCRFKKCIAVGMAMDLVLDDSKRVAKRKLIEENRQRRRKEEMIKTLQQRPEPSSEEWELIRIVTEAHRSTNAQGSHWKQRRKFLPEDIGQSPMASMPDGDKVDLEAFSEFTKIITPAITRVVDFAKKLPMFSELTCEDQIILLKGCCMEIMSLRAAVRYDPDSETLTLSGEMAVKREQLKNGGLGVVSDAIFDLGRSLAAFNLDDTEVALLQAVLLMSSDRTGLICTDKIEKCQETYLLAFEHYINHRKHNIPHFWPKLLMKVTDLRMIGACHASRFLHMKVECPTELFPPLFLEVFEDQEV

The target of assay [12] is human Thyroid hormone Receptor beta (TRb), THRB (gene 7068) (UniProt P10828). In words: ATG_hTRb_XSP2: Attagene TRANS-FACTORIAL Multi-Species (XSP2) HepG2 Assay for human Thyroid hormone Receptor beta (TRb) (AID 2283840).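 Note: actives raise reporter mRNA so potency reflects agonist-like gain of signal.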 The method in brief: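 Transient transfection of human HepG2 with multi-species NR-Gal4/GAL4-UAS reporter constructs; 24 h compound treatment; RNA isolation, reverse transcription, PCR and HpaI digest; capillary electrophoresis of labeled fragments; activity fitted upward versus DMSO.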
Chain of human Thyroid hormone Receptor beta (TRb), THRB (gene 7068) (P10828 whole entry, looked up, the tested form may be a part): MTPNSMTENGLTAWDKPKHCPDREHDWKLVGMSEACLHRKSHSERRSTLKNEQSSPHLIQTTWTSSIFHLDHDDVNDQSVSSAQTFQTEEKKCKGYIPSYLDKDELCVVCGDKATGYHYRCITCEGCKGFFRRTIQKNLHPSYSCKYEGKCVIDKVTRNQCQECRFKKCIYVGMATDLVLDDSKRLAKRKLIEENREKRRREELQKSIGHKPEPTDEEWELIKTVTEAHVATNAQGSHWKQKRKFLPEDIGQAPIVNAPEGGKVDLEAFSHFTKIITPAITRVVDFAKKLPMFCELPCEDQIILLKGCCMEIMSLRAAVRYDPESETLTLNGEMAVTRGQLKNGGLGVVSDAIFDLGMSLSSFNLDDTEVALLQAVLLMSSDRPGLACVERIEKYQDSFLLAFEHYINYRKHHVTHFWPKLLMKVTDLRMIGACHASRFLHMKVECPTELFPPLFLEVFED

The subject of assay [13] is zebrafish Androgen Receptor (AR), gene 100005148. In words: ATG_zfAR_XSP2: Attagene TRANS-FACTORIAL Multi-Species (XSP2) HepG2 Assay for zebrafish Androgen Receptor (AR) (AID 2283825).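 Note: hits raise reporter mRNA above DMSO so AC50 reflects agonist-type gain.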 In short, it runs like this:
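After 24 h compound exposure in medium with 3 nM 6-alpha-fluorotestosterone plus 1.5 nM norgestrel, HepG2 cells carrying zebrafish AR–GAL4 reporter constructs were assessed for reporter mRNA gain by RT-PCR and capillary electrophoresis.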

Assay [14] deals with Nuclear receptor subfamily 1 group I member 2 (Mus musculus) (UniProt O54915). In words: ATG_mPXR_XSP2: Attagene TRANS-FACTORIAL Multi-Species (XSP1) HepG2 Assay for mouse Pregnane X Receptor (PXR) (AID 2283831). In short, it runs like this:
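Reporter transcripts were quantified by RT-PCR, FAM primer extension, HpaI digestion and capillary electrophoresis after 24 h of chemical exposure in transiently transfected HepG2 cells carrying chimeric receptor-GAL4 constructs; DMSO served as baseline.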

Assay [15] deals with human Androgen Receptor (AR), AR (gene 367) (UniProt P10275). In words: ATG_hAR_XSP2: Attagene TRANS-FACTORIAL Multi-Species (XSP2) HepG2 Assay for human Androgen Receptor (AR) (AID 2283820). The method in brief: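 Reporter transcripts were measured by RT-PCR and capillary electrophoresis 24 h post-dosing, with gain of signal fitted against DMSO. Transiently transfected HepG2 cells expressed chimeric NR-Gal4 on GAL4-UAS reporters, with AR stimulated by 3 nM 6-alpha-fluorotestosterone and 1.5 nM norgestrel.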
Chain of human Androgen Receptor (AR), AR (gene 367) (P10275 whole entry, looked up, the tested form may be a part): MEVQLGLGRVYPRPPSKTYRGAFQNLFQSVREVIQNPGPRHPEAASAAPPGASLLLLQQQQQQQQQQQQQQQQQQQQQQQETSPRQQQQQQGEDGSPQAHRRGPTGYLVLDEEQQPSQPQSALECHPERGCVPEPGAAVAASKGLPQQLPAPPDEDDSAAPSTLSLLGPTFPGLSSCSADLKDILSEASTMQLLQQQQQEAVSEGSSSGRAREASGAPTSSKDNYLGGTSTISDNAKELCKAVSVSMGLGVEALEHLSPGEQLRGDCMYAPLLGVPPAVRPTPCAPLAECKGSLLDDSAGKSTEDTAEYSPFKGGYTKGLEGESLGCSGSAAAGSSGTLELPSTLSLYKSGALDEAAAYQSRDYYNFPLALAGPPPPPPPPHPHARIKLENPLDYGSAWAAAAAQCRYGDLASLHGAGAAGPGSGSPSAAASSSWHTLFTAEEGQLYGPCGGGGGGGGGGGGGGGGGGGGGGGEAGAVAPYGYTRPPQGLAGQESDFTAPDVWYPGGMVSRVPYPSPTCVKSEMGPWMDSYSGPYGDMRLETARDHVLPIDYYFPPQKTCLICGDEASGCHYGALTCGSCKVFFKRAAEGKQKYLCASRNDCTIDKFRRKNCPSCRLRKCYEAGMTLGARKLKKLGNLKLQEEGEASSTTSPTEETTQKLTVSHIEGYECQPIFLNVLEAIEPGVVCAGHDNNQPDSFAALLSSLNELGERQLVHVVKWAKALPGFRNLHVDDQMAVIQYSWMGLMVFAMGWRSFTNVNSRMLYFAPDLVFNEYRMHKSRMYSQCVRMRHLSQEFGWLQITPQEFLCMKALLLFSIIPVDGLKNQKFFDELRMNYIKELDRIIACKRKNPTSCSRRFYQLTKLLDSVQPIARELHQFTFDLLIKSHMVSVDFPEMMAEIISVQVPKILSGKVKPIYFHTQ

Assay [16] is described as follows: ATG_M_19_XSP2: Attagene TRANS-FACTORIAL Multi-Species (XSP2) HepG2 Assay for M32 Transcription Factor (Internal Marker) (AID 2283822). In short, it runs like this: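 Internal background marker in a multi-species nuclear receptor TRANS panel: transfected HepG2 cells exposed 24 h, with 3 nM 6-alpha-fluorotestosterone and 1.5 nM norgestrel present. Readout is RT-PCR of reporter transcripts resolved by capillary electrophoresis, gain-of-signal versus DMSO.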

In assay [17] the target is zebrafish Thyroid Hormone Receptor alpha (TRa), thraa (gene 30670) (UniProt Q98867). In words: ATG_zfTRa_XSP2: Attagene TRANS-FACTORIAL Multi-Species (XSP1) HepG2 Assay for zebrafish Thyroid Hormone Receptor alpha (TRa) (AID 2283832).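 Note: actives raise zebrafish TRa-Gal4 reporter transcript above DMSO baseline.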 The method in brief:
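Chimeric zebrafish TRa-Gal4 activity read in transfected human HepG2 as GAL4-UAS reporter transcripts, 24 h post-dose, via RT-PCR with labeled primer extension and capillary electrophoresis. Medium also carries 3 nM 6-alpha-fluorotestosterone and 1.5 nM norgestrel; DMSO baseline.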

Assay [18] has as its system zebrafish Peroxisome Proliferator-activated Receptor gamma (PPARg), gene 557037. In words: ATG_zfPPARg_XSP2: Attagene TRANS-FACTORIAL Multi-Species (XSP2) HepG2 Assay for zebrafish Peroxisome Proliferator-activated Receptor gamma (PPARg) (AID 2283833).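 Note: actives increase reporter signal over DMSO so AC50 reflects activation.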 In short, it runs like this: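 Multi-species TRANS format in HepG2, 24 h dosing; medium also contained 3 nM 6-alpha-fluorotestosterone and 1.5 nM norgestrel to stimulate androgen receptor. Zebrafish PPARg-GAL4 induced reporter mRNA was measured by RT-PCR/capillary electrophoresis.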

The target in assay [19] is human Thyroid hormone Receptor alpha (TRa), THRA (gene 7067) (UniProt P10827). In words: ATG_hTRa_XSP2: Attagene TRANS-FACTORIAL Multi-Species (XSP2) HepG2 Assay for human Thyroid hormone Receptor alpha (TRa) (AID 2283838). In short, it runs like this:
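Reporter transcripts were read by RT-PCR with fluorescent primer extension, HpaI digestion and capillary electrophoresis. These came from HepG2 cells carrying multiplexed TRa-Gal4 TRANS constructs, harvested 24 hours after dosing. The medium also held 6-alpha-fluorotestosterone (3 nM) and norgestrel (1.5 nM), and increases were fitted against DMSO.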

Chain of Estrogen receptor (Homo sapiens) (P03372 whole entry, looked up, the tested form may be a part): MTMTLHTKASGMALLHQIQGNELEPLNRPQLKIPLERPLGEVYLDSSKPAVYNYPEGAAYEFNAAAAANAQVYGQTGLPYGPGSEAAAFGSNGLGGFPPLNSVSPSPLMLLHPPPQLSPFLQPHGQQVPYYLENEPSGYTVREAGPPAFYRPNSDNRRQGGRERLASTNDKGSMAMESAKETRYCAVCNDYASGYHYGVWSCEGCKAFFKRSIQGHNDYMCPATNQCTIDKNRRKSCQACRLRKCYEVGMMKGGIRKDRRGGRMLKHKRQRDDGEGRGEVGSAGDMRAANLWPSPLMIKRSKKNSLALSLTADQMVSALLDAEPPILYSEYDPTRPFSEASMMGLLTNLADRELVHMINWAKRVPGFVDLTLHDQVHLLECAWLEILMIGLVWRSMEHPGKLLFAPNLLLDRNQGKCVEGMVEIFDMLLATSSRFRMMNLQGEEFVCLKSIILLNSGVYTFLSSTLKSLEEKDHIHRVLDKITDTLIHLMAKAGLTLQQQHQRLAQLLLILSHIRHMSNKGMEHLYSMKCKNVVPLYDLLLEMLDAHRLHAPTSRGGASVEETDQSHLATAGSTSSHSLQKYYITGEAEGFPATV
Chain of zebrafish Thyroid Hormone Receptor beta (TRb), thrb (gene 30607) (Q9PVE4 whole entry, looked up, the tested form may be a part): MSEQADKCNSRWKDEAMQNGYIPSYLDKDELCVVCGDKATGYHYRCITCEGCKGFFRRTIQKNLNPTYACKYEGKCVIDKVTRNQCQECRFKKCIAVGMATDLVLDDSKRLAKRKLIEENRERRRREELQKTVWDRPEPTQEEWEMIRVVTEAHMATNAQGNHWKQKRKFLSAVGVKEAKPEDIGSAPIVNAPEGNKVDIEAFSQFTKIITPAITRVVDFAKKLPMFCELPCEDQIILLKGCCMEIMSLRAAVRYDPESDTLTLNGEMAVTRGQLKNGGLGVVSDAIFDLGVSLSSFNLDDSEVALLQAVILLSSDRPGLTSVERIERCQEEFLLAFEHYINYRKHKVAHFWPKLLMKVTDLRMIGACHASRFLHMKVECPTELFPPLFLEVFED
Chain of Nuclear receptor subfamily 1 group I member 2 (Mus musculus) (O54915 whole entry, looked up, the tested form may be a part): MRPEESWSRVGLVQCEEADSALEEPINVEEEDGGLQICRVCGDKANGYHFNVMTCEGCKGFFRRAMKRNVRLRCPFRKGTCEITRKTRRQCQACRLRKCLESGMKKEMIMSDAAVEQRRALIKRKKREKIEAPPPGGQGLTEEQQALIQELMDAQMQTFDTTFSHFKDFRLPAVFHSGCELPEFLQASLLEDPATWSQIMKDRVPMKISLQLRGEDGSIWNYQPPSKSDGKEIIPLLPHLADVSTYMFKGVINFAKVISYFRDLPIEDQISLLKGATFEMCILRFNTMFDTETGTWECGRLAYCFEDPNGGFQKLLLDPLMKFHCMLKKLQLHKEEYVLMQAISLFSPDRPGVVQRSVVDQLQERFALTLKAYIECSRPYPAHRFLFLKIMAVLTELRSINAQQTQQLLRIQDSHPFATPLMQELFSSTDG
Chain of zebrafish Thyroid Hormone Receptor alpha (TRa), thraa (gene 30670) (Q98867 whole entry, looked up, the tested form may be a part): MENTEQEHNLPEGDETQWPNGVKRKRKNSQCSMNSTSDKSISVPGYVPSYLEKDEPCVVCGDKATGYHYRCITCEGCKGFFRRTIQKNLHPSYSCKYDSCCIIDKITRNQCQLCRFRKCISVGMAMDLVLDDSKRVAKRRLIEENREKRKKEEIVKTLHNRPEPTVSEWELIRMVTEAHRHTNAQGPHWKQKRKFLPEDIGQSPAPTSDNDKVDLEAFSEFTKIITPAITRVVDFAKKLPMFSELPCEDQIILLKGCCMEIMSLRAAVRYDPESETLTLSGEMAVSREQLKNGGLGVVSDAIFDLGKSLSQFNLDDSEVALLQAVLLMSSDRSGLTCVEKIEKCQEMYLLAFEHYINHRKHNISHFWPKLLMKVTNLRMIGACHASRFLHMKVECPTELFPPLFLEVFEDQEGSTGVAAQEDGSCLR
Chain of human Thyroid hormone Receptor alpha (TRa), THRA (gene 7067) (P10827 whole entry, looked up, the tested form may be a part): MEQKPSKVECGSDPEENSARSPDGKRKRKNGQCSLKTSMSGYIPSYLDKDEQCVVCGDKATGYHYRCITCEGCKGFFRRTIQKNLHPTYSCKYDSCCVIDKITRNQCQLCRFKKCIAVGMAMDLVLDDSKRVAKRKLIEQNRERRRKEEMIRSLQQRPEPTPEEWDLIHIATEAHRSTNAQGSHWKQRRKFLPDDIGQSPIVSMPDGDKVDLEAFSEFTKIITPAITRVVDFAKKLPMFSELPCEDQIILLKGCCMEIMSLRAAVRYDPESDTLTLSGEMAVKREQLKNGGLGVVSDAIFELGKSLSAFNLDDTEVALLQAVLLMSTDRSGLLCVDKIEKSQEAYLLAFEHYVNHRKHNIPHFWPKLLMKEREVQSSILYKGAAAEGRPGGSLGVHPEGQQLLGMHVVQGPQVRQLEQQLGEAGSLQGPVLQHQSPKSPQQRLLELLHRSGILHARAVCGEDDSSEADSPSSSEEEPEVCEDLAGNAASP

For the compound `O=C(O)c1ccccc1`, in [1], the outcome was inactive.

Turning to `O=C(c1ccc(O)cc1O)c1ccc(O)cc1O`, the AC50 in assay [2] is 1.12 µM (active); in [3] it was 8.13 µM (active); in [4] it was 2.47 µM (active); in assay [6], 3.02 µM (active); in assay [7] it was 2.72 µM (active). Further, the result in assay [5], in assay [8], in assay [9], in assay [10], in assay [11] and in [12] was inactive.

Regarding `CSC(=O)c1cccc2nnsc12`, the compound was called inactive in [2], in assay [3], in assay [13], in [6], in [7] and in assay [8]. The result in assay [14], in [9], in assay [10], in [12] and in assay [1] was inactive. In addition, the AC50 in [4] was 152 µM (active) and 121 µM (active); in assay [8] it was 51.7 µM (active).

`c1ccc(Nc2ccccc2)cc1`: in [1], the outcome was inactive.

Regarding `CC1(C)C(C=C(Cl)Cl)C1C(=O)OCc1cccc(Oc2ccccc2)c1` (stereo unspecified), the AC50 in assay [2] is 18.6 µM (active); in [4] it was 100 µM (active); in assay [6] it was 7.48 µM (active); in assay [7], 34.8 µM (active); in assay [14] it was 3.06 µM (active); in assay [12], 100 µM (active). For the same compound, the outcome in assay [3], in assay [15], in assay [16], in assay [5], in assay [17] and in assay [18] was inactive. The outcome in assay [19] and in assay [11] was inactive.

As for `S=C(S)NCCNC(=S)S.[Mn+2].[S-]C([S-])=NCCN=C([S-])[S-].[Zn+2]`, the outcome in assay [1] was inactive.
